Data reported in publication PMC5540273 (PLoS ONE, 2017).

System: LATS2
Details: concentration: 1 μM, replicates: in singlicate; n = 1
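Note: KINOMEscan kinase panel screen.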

Row | Structure (SMILES) | %Inh
1 | COc1cccc(NC(=O)Nc2ccc(C)c(-c3ccc(C(=O)Nc4ccncc4)cc3)c2)c1 [GSK1398474] | 5%
2 | CS(=O)(=O)Cc1ccc(Nc2nccc(-c3c(-c4cccc(NC(=O)C5CCCCC5)c4)nn4ncccc34)n2)cc1 [GSK350559] | 48%
3 | COc1ccc(Nc2nccc(-c3ccc(NC(=O)c4cc5cc(F)ccc5[nH]4)cc3)n2)cc1 [GSK1229496] | 1%
4 | Cc1cccc2c(-c3ccncn3)c(-c3ccc(F)cc3)nn12 [GW515532] | 11%
5 | NS(=O)(=O)c1cccc(N/C=C2\C(=O)Nc3ccc(S(=O)(=O)Cc4c(Cl)cccc4Cl)cc32)c1 [GSK398099] | 22%
6 | O=C(Nc1n[nH]c2nc(-c3ccco3)c(Br)cc12)C1CCN(Cc2ccccc2)C1.O=C(O)[C@H](O)[C@@H](O)C(=O)O (stereo not drawn) [SB-742034] | 0%
7 | COc1ccc(-c2coc3ccc(-c4nnc(C)o4)cc23)cc1 | 0%
8 | O=c1cc(N2CCOCC2)nc2n(Cc3ccccc3F)ccn12 [GSK2297428] | 0%
9 | COC(=O)c1cccc(NC(=O)NC2CCN(c3ccnc(Nc4ccc(F)cc4)n3)C2)c1 (stereo not drawn) [GSK1379725] | 0%
10 | Cc1c(Cn2c(C)c(C)n3c(=O)cc(N4CCOCC4)nc23)cccc1C(F)(F)F [GSK2328680] | 1%
11 | CNC(=O)c1ccc(C)c(-n2c(C)cc(OCc3ccc(F)cc3F)c(Br)c2=O)c1 | 0%
12 | COc1ccc(Nc2nccc(N3CCC(NC(=O)c4cc5ccccc5s4)C3)n2)cc1 (stereo not drawn) [GSK1379738] | 1%
13 | CC(=O)c1cccc(NC(=O)NC2CCN(c3ccnc(Nc4ccc(F)cc4)n3)C2)c1 (stereo not drawn) [GSK1379710] | 2%
14 | O=C1NC(=O)C(c2ccc(Cl)cc2)=C1Nc1cccc(Cl)c1 [SB-317651] | 9%
15 | Cc1ccc(NC(=O)Nc2ccccc2F)cc1-c1ccc(C(=O)Nc2ccncc2)cc1 [GSK1398477] | 2%
16 | Cc1ccc(NC(=O)c2ccc(Cl)cc2)cc1-c1ccc(C(=O)Nc2ccncc2)cc1 [GSK1398467] | 0%
17 | Cc1ccccc1-c1cc(-c2c[nH]nc2-c2ccccn2)ccn1 [GW680061] | 0%
18 | CC[C@@H]1CO[C@H](C(=O)Nc2ccccc2)CN1c1cc(-c2ccc3c(N)n[nH]c3c2)nc(NC)n1 [GSK2376236] | 0%

Row | Structure (SMILES) | %Inh
19 | COc1ccc(CSc2nnc(-c3ccc4ncsc4c3)o2)cc1C(F)(F)F | 0%
20 | Cc1ccc(-c2nc(Nc3ccncc3)c3ccccc3n2)s1 [GSK189015] | 0%
21 | Cc1ccccc1Cn1ccn2c(=O)cc(N3CCOCC3)nc12 [GSK2269905] | 0%
22 | CS(=O)(=O)CCNCc1nc(-c2ccc3ncnc(Nc4ccc5c(cnn5Cc5ccccc5)c4)c3c2)cs1.Cl.Cl [GW569716] | 0%
23 | Cc1nccc(-c2c(-c3ccc(F)cc3)ncn2CCCN2CCOCC2)n1.Cl [SB-282975] | 0%
24 | Cn1cncc1C(=O)NC1CCN(c2ccnc(Nc3ccc(F)cc3)n2)C1 (stereo not drawn) [GSK1379717] | 0%
25 | CN1c2ccc(-c3ccc(C(N)=O)cc3)cc2-c2[nH]ncc2S1(=O)=O | 0%
26 | CC(C)c1cc(-c2ccc3c(N)n[nH]c3c2)nc(N)n1 [GSK2250882] | 0%
27 | O=C(Nc1n[nH]c2nc(-c3cccs3)c(Br)cc12)C1CC1 [SB-735297] | 3%
28 | Cc1ccc(NC(=O)Nc2ccc(Cl)cc2)cc1-c1ccc(C(=O)Nc2ccncc2)cc1 [GSK1398472] | 0%
29 | Fc1ccc(-c2nn3cccc(F)c3c2-c2ccncc2)cc1 [GW475620] | 0%
30 | CC(C)c1ccc(O)cc1Nc1ccnc2ccc(C(F)(F)F)cc12 [GW482059] | 0%
31 | Fc1ccc(-c2nc3n(c2-c2ccncc2)CCS3)cc1 [GI98581] | 0%
32 | O=C(Nc1n[nH]c2cc(-c3ccsc3)ccc12)C1CC1 [SB-732932] | 15%
33 | Cc1cnc(N)c(/C=C/c2cncc(C(=O)NCCc3ccc(Cl)cc3Cl)c2)c1.Cl [GSK190937] | 36%
34 | CC(=O)c1c(C)c2cnc(Nc3ccc(N4CCNCC4)cn3)nc2n(C2CCCC2)c1=O | 26%
35 | COc1ccc2cc(-c3nc(-c4ccccc4C(C)C)[nH]c3-c3ccncc3)ccc2c1 [SB-660566] | 0%
36 | CCc1ccc(-c2ccc3c(c2)-c2n[nH]cc2S(=O)(=O)N3C)cc1 | 0%

System: LCK
Details: concentration: 1 μM, replicates: in singlicate; n = 1

Row | Structure (SMILES) | %Inh
37 | COc1cccc(NC(=O)Nc2ccc(C)c(-c3ccc(C(=O)Nc4ccncc4)cc3)c2)c1 [GSK1398474] | 43%
38 | CS(=O)(=O)Cc1ccc(Nc2nccc(-c3c(-c4cccc(NC(=O)C5CCCCC5)c4)nn4ncccc34)n2)cc1 [GSK350559] | 23%
39 | COc1ccc(Nc2nccc(-c3ccc(NC(=O)c4cc5cc(F)ccc5[nH]4)cc3)n2)cc1 [GSK1229496] | 0%
40 | Cc1cccc2c(-c3ccncn3)c(-c3ccc(F)cc3)nn12 [GW515532] | 17%
41 | NS(=O)(=O)c1cccc(N/C=C2\C(=O)Nc3ccc(S(=O)(=O)Cc4c(Cl)cccc4Cl)cc32)c1 [GSK398099] | 13%
42 | O=C(Nc1n[nH]c2nc(-c3ccco3)c(Br)cc12)C1CCN(Cc2ccccc2)C1.O=C(O)[C@H](O)[C@@H](O)C(=O)O (stereo not drawn) [SB-742034] | 5%
43 | COc1ccc(-c2coc3ccc(-c4nnc(C)o4)cc23)cc1 | 0%
44 | O=c1cc(N2CCOCC2)nc2n(Cc3ccccc3F)ccn12 [GSK2297428] | 28%
45 | COC(=O)c1cccc(NC(=O)NC2CCN(c3ccnc(Nc4ccc(F)cc4)n3)C2)c1 (stereo not drawn) [GSK1379725] | 0%
46 | Cc1c(Cn2c(C)c(C)n3c(=O)cc(N4CCOCC4)nc23)cccc1C(F)(F)F [GSK2328680] | 18%
47 | CNC(=O)c1ccc(C)c(-n2c(C)cc(OCc3ccc(F)cc3F)c(Br)c2=O)c1 | 1%
48 | COc1ccc(Nc2nccc(N3CCC(NC(=O)c4cc5ccccc5s4)C3)n2)cc1 (stereo not drawn) [GSK1379738] | 16%
49 | CC(=O)c1cccc(NC(=O)NC2CCN(c3ccnc(Nc4ccc(F)cc4)n3)C2)c1 (stereo not drawn) [GSK1379710] | 12%
50 | O=C1NC(=O)C(c2ccc(Cl)cc2)=C1Nc1cccc(Cl)c1 [SB-317651] | 0%
51 | Cc1ccc(NC(=O)Nc2ccccc2F)cc1-c1ccc(C(=O)Nc2ccncc2)cc1 [GSK1398477] | 68%
52 | Cc1ccc(NC(=O)c2ccc(Cl)cc2)cc1-c1ccc(C(=O)Nc2ccncc2)cc1 [GSK1398467] | 68%
53 | Cc1ccccc1-c1cc(-c2c[nH]nc2-c2ccccn2)ccn1 [GW680061] | 5%
54 | CC[C@@H]1CO[C@H](C(=O)Nc2ccccc2)CN1c1cc(-c2ccc3c(N)n[nH]c3c2)nc(NC)n1 [GSK2376236] | 30%

Row | Structure (SMILES) | %Inh
55 | COc1ccc(CSc2nnc(-c3ccc4ncsc4c3)o2)cc1C(F)(F)F | 0%
56 | Cc1ccc(-c2nc(Nc3ccncc3)c3ccccc3n2)s1 [GSK189015] | 7%
57 | Cc1ccccc1Cn1ccn2c(=O)cc(N3CCOCC3)nc12 [GSK2269905] | 16%
58 | CS(=O)(=O)CCNCc1nc(-c2ccc3ncnc(Nc4ccc5c(cnn5Cc5ccccc5)c4)c3c2)cs1.Cl.Cl [GW569716] | 9%
59 | Cc1nccc(-c2c(-c3ccc(F)cc3)ncn2CCCN2CCOCC2)n1.Cl [SB-282975] | 27%
60 | Cn1cncc1C(=O)NC1CCN(c2ccnc(Nc3ccc(F)cc3)n2)C1 (stereo not drawn) [GSK1379717] | 4%
61 | CN1c2ccc(-c3ccc(C(N)=O)cc3)cc2-c2[nH]ncc2S1(=O)=O | 5%
62 | CC(C)c1cc(-c2ccc3c(N)n[nH]c3c2)nc(N)n1 [GSK2250882] | 9%
63 | O=C(Nc1n[nH]c2nc(-c3cccs3)c(Br)cc12)C1CC1 [SB-735297] | 16%
64 | Cc1ccc(NC(=O)Nc2ccc(Cl)cc2)cc1-c1ccc(C(=O)Nc2ccncc2)cc1 [GSK1398472] | 60%
65 | Fc1ccc(-c2nn3cccc(F)c3c2-c2ccncc2)cc1 [GW475620] | 18%
66 | CC(C)c1ccc(O)cc1Nc1ccnc2ccc(C(F)(F)F)cc12 [GW482059] | 22%
67 | Fc1ccc(-c2nc3n(c2-c2ccncc2)CCS3)cc1 [GI98581] | 26%
68 | O=C(Nc1n[nH]c2cc(-c3ccsc3)ccc12)C1CC1 [SB-732932] | 0%
69 | Cc1cnc(N)c(/C=C/c2cncc(C(=O)NCCc3ccc(Cl)cc3Cl)c2)c1.Cl [GSK190937] | 7%
70 | CC(=O)c1c(C)c2cnc(Nc3ccc(N4CCNCC4)cn3)nc2n(C2CCCC2)c1=O | 0%
71 | COc1ccc2cc(-c3nc(-c4ccccc4C(C)C)[nH]c3-c3ccncc3)ccc2c1 [SB-660566] | 11%
72 | CCc1ccc(-c2ccc3c(c2)-c2n[nH]cc2S(=O)(=O)N3C)cc1 | 4%
